From PubChem BioAssay (NCI)
The panel holds about 79,000 compounds, 15% with a hit somewhere; the sample as a whole holds those more often. The source made the active and inactive calls. Cut-off read from the data, not from the text of the source: active = growth inhibition above about 70%; inactive = the rest.

Columns and labels:
[1] = NCI Yeast Anticancer Drug Screen. Data for the rad52 strain (AID 147);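 note: 0% = growth of vehicle-treated control cultures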; details: S. cerevisiae rad52 mutant growth inhibition, hits give high values
How it was run: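 DNA repair-defective yeast; compound exposure; growth scored against vehicle controls.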

[2] = NCI Yeast Anticancer Drug Screen. Data for the wt1 strain (AID 149);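 note: 0% = growth of vehicle-treated wt1 cultures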; details: S. cerevisiae wt1 strain (SPY 50644) growth inhibition, hits give high values
How it was run: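 Vehicle-normalised growth inhibition; strain wt1; compound exposure.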

[3] = NCI Yeast Anticancer Drug Screen. Data for the rad50EPP+ strain (AID 151);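 note: 0% = growth of vehicle-treated control cultures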; details: S. cerevisiae rad50 mutant strain, hits give high values
How it was run: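 rad50EPP+ yeast treated with test compounds. Readout: growth vs vehicle control.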

[4] = NCI Yeast Anticancer Drug Screen. Data for the mgt1 strain (AID 153); details: S. cerevisiae mgt1 mutant growth inhibition, hits give high values
How it was run: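 Growth inhibition relative to vehicle controls was scored for the mgt1 yeast strain after compound exposure.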

[5] = NCI Yeast Anticancer Drug Screen. Data for the rad50 strain (AID 155);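 note: 0% = growth of vehicle-only cultures of the same strain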; details: S. cerevisiae rad50 strain growth inhibition, hits give high values
How it was run: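 A DNA repair-deficient yeast mutant serves as the test organism; compound-induced growth inhibition is calculated against vehicle-treated cells.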

[6] = NCI Yeast Anticancer Drug Screen. Data for the mec2-1 strain (AID 157); details: S. cerevisiae mec2-1 strain, hits give high values
How it was run: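 Growth inhibition is read against vehicle-treated controls after compound exposure of the mec2-1 yeast strain, which is defective in DNA damage repair or cell cycle control.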

[7] = NCI Yeast Anticancer Drug Screen. Data for the rad14 strain (AID 159);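 note: 0% = growth of vehicle-treated control cultures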; details: S. cerevisiae rad14 strain growth inhibition, hits give high values
How it was run: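 Vehicle-treated cultures served as the baseline for growth inhibition of a DNA repair-mutant yeast strain exposed to each compound.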

[8] = NCI Yeast Anticancer Drug Screen. Data for the sgs1 mgt1 strain (AID 161);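 note: 0% = growth of cultures given vehicle only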; details: S. cerevisiae sgs1 mgt1 strain, hits give high values
How it was run: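 Growth of a repair-deficient yeast mutant was monitored after compound treatment and expressed as inhibition relative to vehicle-treated cultures.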

[9] = NCI Yeast Anticancer Drug Screen. Data for the CLN2oe strain (AID 163);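 note: 0% = growth of vehicle-only control cultures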; details: S. cerevisiae CLN2oe strain, hits give high values
How it was run: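 Compound-treated yeast; growth vs vehicle ctrl = % inhibition. Genetically altered strain (cell-cycle control).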

[10] = NCI Yeast Anticancer Drug Screen. Data for the cln2 rad14 strain (AID 165);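 note: 0% = growth equal to vehicle treated cultures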; details: S. cerevisiae cln2 rad14 strain, hits give high values
How it was run: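 Growth inhibition, relative to vehicle-treated controls, is the read-out. The test organism is a yeast strain with defined genetic alterations, cln2 rad14.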

[11] = NCI Yeast Anticancer Drug Screen. Data for the bub3 strain (AID 167); details: S. cerevisiae bub3 mutant strain, hits give high values
How it was run: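 Inhibition values come from growth of compound-treated mutant yeast normalised to vehicle-treated controls.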

[12] = NCI Yeast Anticancer Drug Screen. Data for the wt2 strain (AID 169);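 note: 0% = growth of vehicle-treated yeast cultures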; details: S. cerevisiae wt2 strain growth inhibition, hits give high values
How it was run: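 Compound exposure of yeast; growth compared with vehicle controls; inhibition reported.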

[13] = NCI Yeast Anticancer Drug Screen. Data for the mlh1 strain (AID 171);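 note: 0% = growth of vehicle-treated control cultures of the same strain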; details: S. cerevisiae mlh1 strain growth inhibition, hits give high values
How it was run: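 Compounds are applied to a genetically altered yeast strain, and its growth is compared with that of vehicle-treated cultures to give percent inhibition.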

[14] = NCI Yeast Anticancer Drug Screen. Data for the sgs1 strain (AID 173);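 note: 0% = growth of vehicle-only control cultures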; details: S. cerevisiae sgs1 mutant, hits give high values
How it was run: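 Compounds applied to genetically altered yeast; growth compared with vehicle-treated cultures to give % inhibition.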

[15] = NCI Yeast Anticancer Drug Screen. Data for the mlh1 rad18 strain (AID 175); details: S. cerevisiae mlh1 rad18 strain growth inhibition, hits give high values
How it was run: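 Cells of a genetically altered yeast strain, deficient in DNA damage repair, were treated with compound. Their growth was then compared with that of vehicle-treated cultures to give inhibition.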

[16] = NCI Yeast Anticancer Drug Screen. Data for the rad18 strain (AID 177); details: S. cerevisiae rad18 mutant growth inhibition, hits give high values
How it was run: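 Compounds are applied to a repair-deficient yeast strain, and growth is compared with that of vehicle-treated cultures to give percent inhibition.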

[17] = at 5.0 µM (retest, dose inferred, filed as 0.5)
[18] = at 50.0 µM (retest, dose inferred, filed as 5.0)

Measured: growth inhibition

CCN(CC)CCC(=O)c1ccc(Oc2ccc(F)cc2)cc1
active: [1]; at 100.0 µM 83% | [2]; at 100.0 µM 80% | [3]; at 100.0 µM 93% | [4]; at 11.0 µM 76% | [4]; at 33.0 µM 92% | [4]; at 100.0 µM 94% | [5]; [18] 82% | [5]; at 100.0 µM 87% | [6]; [18] 87% | [6]; at 100.0 µM 95% | [7]; at 33.0 µM 79% | [7]; at 100.0 µM 81% | [8]; at 50.0 µM 76.5% | [11]; at 33.0 µM 83% | [11]; at 100.0 µM 97% | [12]; at 33.0 µM 71% | [12]; at 100.0 µM 80% | [13]; at 33.0 µM 73% | [13]; at 100.0 µM 83% | [14]; at 100.0 µM 96% | [15]; [18] 93% | [16]; at 100.0 µM 96%
inactive: [1]; at 1.2 µM -23% | [1]; at 3.7 µM -26% | [1]; at 11.0 µM -40% | [1]; at 33.0 µM 8% | [2]; at 1.2 µM -11% | [2]; at 3.7 µM 23% | [2]; at 11.0 µM 21% | [2]; at 33.0 µM -5% | [3]; at 1.2 µM -9% | [3]; at 3.7 µM -30% | [3]; at 11.0 µM 9% | [3]; at 33.0 µM 36% | [4]; at 1.2 µM 49% | [4]; at 3.7 µM 59% | [5]; at 1.2 µM -5% | [5]; at 3.7 µM -21% | [5]; [17] 46% | [5]; at 11.0 µM -17% | [5]; at 33.0 µM 2% | [5]; at 50.0 µM 57% | [6]; at 1.2 µM 17% | [6]; at 3.7 µM 35% | [6]; [17] 41% | [6]; at 11.0 µM 42% | [6]; at 33.0 µM 52% | [6]; at 50.0 µM 44.5% | [7]; at 1.2 µM 5% | [7]; at 3.7 µM 39% | [7]; at 11.0 µM 51% | [8]; [17] 62% | [8]; [18] 66% | [9]; at 1.2 µM 10% | [9]; at 3.7 µM 17% | [9]; at 11.0 µM 35% | [9]; at 33.0 µM 54% | [9]; at 100.0 µM 68% | [10]; [17] 21% | [10]; [18] 3% | [10]; at 50.0 µM 32.9% | [11]; at 1.2 µM 35% | [11]; at 3.7 µM 46% | [11]; [17] 55% | [11]; at 11.0 µM 58% | [11]; [18] 47% | [11]; at 50.0 µM 69.6% | [12]; at 1.2 µM 17% | [12]; at 3.7 µM 21% | [12]; at 11.0 µM 41% | [13]; at 1.2 µM 34% | [13]; at 3.7 µM 37% | [13]; at 11.0 µM 58% | [14]; at 1.2 µM -12% | [14]; at 3.7 µM -2% | [14]; at 11.0 µM 11% | [14]; at 33.0 µM 59% | [15]; [17] 65% | [15]; at 50.0 µM 47.5% | [16]; at 1.2 µM 4% | [16]; at 3.7 µM 26% | [16]; at 11.0 µM 27% | [16]; at 33.0 µM 52%

Cn1c(=O)c(-c2ccccc2)c(N=[N+]=[N-])c2ccccc21
inactive: [1]; at 1.2 µM -11% | [1]; at 3.7 µM -6% | [1]; at 11.0 µM 3% | [2]; at 1.2 µM -38% | [2]; at 3.7 µM -26% | [2]; at 11.0 µM -25% | [3]; at 1.2 µM -15% | [3]; at 3.7 µM 6% | [3]; at 11.0 µM 10% | [3]; at 33.0 µM 4% | [3]; at 100.0 µM -18% | [4]; at 1.2 µM 1% | [4]; at 3.7 µM 0% | [4]; at 11.0 µM 32% | [5]; at 1.2 µM 14% | [5]; at 3.7 µM 7% | [5]; [17] -22% | [5]; at 11.0 µM 20% | [6]; at 1.2 µM -1% | [6]; at 3.7 µM -9% | [6]; [17] -10% | [6]; at 11.0 µM 4% | [7]; at 1.2 µM 12% | [7]; at 3.7 µM 4% | [7]; at 11.0 µM 5% | [8]; [17] 61% | [9]; at 1.2 µM 5% | [9]; at 3.7 µM -17% | [9]; at 11.0 µM 13% | [10]; [17] 23% | [11]; at 1.2 µM 26% | [11]; at 3.7 µM 26% | [11]; [17] -7% | [11]; at 11.0 µM 35% | [12]; at 1.2 µM -35% | [12]; at 3.7 µM -29% | [12]; at 11.0 µM -9% | [13]; at 1.2 µM 1% | [13]; at 3.7 µM 3% | [13]; at 11.0 µM 43% | [14]; at 1.2 µM -11% | [14]; at 3.7 µM -13% | [14]; at 11.0 µM 13% | [15]; [17] -4% | [16]; at 1.2 µM 7% | [16]; at 3.7 µM -5% | [16]; at 11.0 µM 11%
active: [1]; at 33.0 µM 92% | [1]; at 100.0 µM 89% | [2]; at 33.0 µM 91% | [2]; at 100.0 µM 90% | [4]; at 33.0 µM 94% | [4]; at 100.0 µM 89% | [5]; at 33.0 µM 92% | [5]; [18] 94% | [5]; at 50.0 µM 82.7% | [5]; at 100.0 µM 92% | [6]; at 33.0 µM 87% | [6]; [18] 92% | [6]; at 50.0 µM 83.8% | [6]; at 100.0 µM 93% | [7]; at 33.0 µM 93% | [7]; at 100.0 µM 89% | [8]; [18] 93% | [8]; at 50.0 µM 87.4% | [9]; at 33.0 µM 94% | [9]; at 100.0 µM 90% | [10]; [18] 89% | [10]; at 50.0 µM 86% | [11]; at 33.0 µM 94% | [11]; [18] 95% | [11]; at 50.0 µM 86.5% | [11]; at 100.0 µM 94% | [12]; at 33.0 µM 87% | [12]; at 100.0 µM 91% | [13]; at 33.0 µM 92% | [13]; at 100.0 µM 88% | [14]; at 33.0 µM 91% | [14]; at 100.0 µM 92% | [15]; [18] 94% | [15]; at 50.0 µM 83% | [16]; at 33.0 µM 93% | [16]; at 100.0 µM 85%
